High-throughput results: PubChem, National Center for Advancing Translational Sciences (NCATS)
The list is not random: actives were taken first. Their share in the collection is about 19%.
KB-3-1 cytotox – qHTS assay for MDR1-selective chemotherapeutics: Primary screen using the parental adenocarcinoma cell KB-3-1; KB-3-1 viability, CellTiter-Glo ATP luminescence, 72 h; Potency, µM (doses to about 46.1 µM), actives largely listed as cytotoxic; hit rate 1.4% among 400,000; AID 1347075, 2019; also: nearly all actives have a fitted effect of over 60% in size
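Viability of parental KB-3-1 cells, measured by CellTiter-Glo luminescence, followed a 72 h incubation at 37 °C with pinned compounds in phenol-red-free DMEM containing 10% FBS.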
KB-V1 cytotox – qHTS assay for MDR1-selective chemotherapeutics: Primary screen using the drug-selected MDR subline cells KB-V1; KB-V1 MDR cells viability, CellTiter-Glo, 72 h; Potency, µM (highest dose often 46.1 µM), most hits filed as cytotoxic; hit rate 3.4% among 400,000; also: nearly all actives have a fitted effect of over 60% in size
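KB-V1 MDR subline cells in DMEM (phenol-red free, 10% FBS) exposed to compounds in qHTS concentration series for 72 h at 37 degrees C. Viability read by CellTiter-Glo luminescence; concentration-effect curves fitted after normalization and correction.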
TDP1 cell CPT – qHTS for Inhibitors of human tyrosyl-DNA phosphodiesterase 1 (TDP1): qHTS in cells in presence of CPT. chicken DT40 Tdp1-/-;hTDP1 cells + 20 nM CPT, ATP luminescence, 48 h. Potency, µM (top dose mostly 46.2 µM), for inactives: at the highest dose activity change, negative = growth inhibition, actives largely listed as inhibitors. hit rate 12% among 420,000. AID 686979, 2013; also: nearly all actives have a fitted effect of over 55% in size
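Chicken DT40 Tdp1-/- cells stably complemented with human TDP1 were seeded at 400 cells/well in medium containing 20 nM camptothecin, exposed to pin-transferred compounds, and grown at 37 °C for at least 48 hr. Viability was read as ATP luminescence.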
HT1080NT lethal – qHTS for induction of synthetic lethality in tumor cells producing 2HG: qHTS for the HT-1080-NT fibrosarcoma cell line; HT-1080-NT fibrosarcoma viability, CellTiter-Glo ATP luminescence, 48 h; Potency, µM (top dose mostly 46.1 µM), inactives show at the top dose activity, negative = less viability, most hits filed as cytotoxic; hit rate 1.6% among 360,000; AID 686970, 2013;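 also: NT is the 2HG producing partner of a matched IDH1 knockdown line; 0% = DMSO-treated cells and -100% = media-only wells without cells; nearly all actives have a fitted effect of over 55% in size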
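750 cells/well, RPMI + 5% FBS; 2 h settle, compound pin-transfer, 48 h at 37 degrees C. CellTiter-Glo 10 min RT, luminescence. Normalized to DMSO and media-only wells.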
HT1080 IDH1KD tx – qHTS for induction of synthetic lethality in tumor cells producing 2HG: qHTS for the HT-1080-IDH1KD cell line; HT-1080 IDH1 knockdown viability, ATP luminescence, 48 h; Potency, µM (highest dose often 46.1 µM), for the others: at the top dose activity, negative = toxicity, actives largely listed as cytotoxic; hit rate 2% among 360,000; AID 686971, 2013;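 also: 0% = DMSO wells and -100% = cell-free medium wells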
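CellTiter-Glo luminescence after 48 h compound exposure at 37 degrees C of IDH1-knockdown HT-1080 cells in 5% FBS RPMI. %Activity scaled between DMSO wells and cell-free media wells, with curves fitted and assigned curve classes.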
DT40 TDP1 no CPT – qHTS for Inhibitors of human tyrosyl-DNA phosphodiesterase 1 (TDP1): qHTS in cells in absence of CPT; hit rate 15% among 420,000; DT40 Tdp1-/- hTDP1 cells, no CPT, ATP luminescence, 48 h; Potency, µM (top dose mostly 46.2 µM), for inactives: at the top dose activity change, negative = growth inhibition, most hits filed as inhibitors; AID 686978, 2013; also: nearly all actives have a fitted effect of over 55% in size
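DT40 Tdp1-/-;hTDP1 cells, no CPT (DMSO vehicle only), 400 cells/well; compounds pin-transferred; ≥48 hr, 37 °C; CellTiter-Glo 30 min RT dark, luminescence read.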
* = called active by the depositor; i = inactive; ? = inconclusive; . = no result shown; [ ] = dose if it differs, or a comment. Calls follow the shape of the dose curve; as a rule, active = well fitted curve in the direction sought with a large enough effect; inconclusive = small, poorly fitted or top-dose-only effect, or another doubt; inactive = no such curve, though single readings can be large; an effect the other way counts as inactive or inconclusive. Unless noted, % is scaled to controls: 0 for no effect and ±100 for the full control effect; potency is read from the fitted curve at half-maximal effect.

SMILES	KB-3-1 cytotox	KB-V1 cytotox	TDP1 cell CPT	HT1080NT lethal	HT1080 IDH1KD tx	DT40 TDP1 no CPT
COc1ccc(Cl)cc1CC=NNC(=O)c1cccc(C)c1O	i	i	13µM*	1%	-26%	13µM*
Cc1noc(-c2ccc(-c3noc(-c4ccccc4)n3)cc2)n1	i	i	-14%	.	.	1%
CCC(CC)C(=O)Nc1cccc(C(=O)Nc2nccs2)c1	i	?	?	11%	1%	23µM*
O=C(Nc1ccccc1N1CCN(C(=O)c2ccc(Cl)cc2)CC1)c1cc2ccccc2o1	i	i	26µM*	-7%	-4%	?
CCN(C(=O)C1CCCN(c2ncnc3c2nc2n3CCCCC2)C1)c1cccc(Cl)c1 (stereo not given)	i	i	21µM*	?	-10%	10µM*
Cc1ccnc(NC(=O)C2CCN(S(=O)(=O)c3ccc(Cl)c(C(F)(F)F)c3)CC2)c1	i	?	?	-5%	16%	?
CCOC(=O)c1cnc2ccc(OCC)cc2c1N1CCN(c2ccccc2F)CC1	i	?	16µM*	.	.	12µM*
CCOC(=O)N1CCC(NC(=O)Cc2ccccc2)CC1	i	i	-4%	0%	0%	-9%
CCCCC(=O)N(C)c1c(C)nc2ccc(C(=O)N(C)Cc3ccco3)cn12	i	i	-20%	9%	0%	-18%
NC(=O)COC(=O)c1cccnc1Nc1ccccc1F	i	i	10%	2%	0%	-8%
CCNC(=O)c1c(NC(=O)c2cc(-c3cc(C)cc(C)c3O)n[nH]2)sc2c1CCCC2	i	i	?	-1%	8%	5.8µM*
CCCCCCN1C(=O)CC(NC(=O)OCC2c3ccccc3-c3ccccc32)C/C=C\C1C(C)C (stereo not given)	?	?	23µM*	-14%	-19%	15µM*
Cc1ccc(NC(=O)c2ccccc2OCC(=O)Nc2ccccc2F)cc1S(=O)(=O)N(C)C	5.2µM*	?	16µM*	-24%	?	21µM*
CC(C)(C)CC(=O)Nc1cc2c3c(c1)CC(=O)N3CCC2	i	i	-11%	2%	0%	31%
Cc1ccc2nc(N(Cc3cccnc3)C(=O)COc3ccccc3)sc2c1	.	.	?	.	.	-8%
CCCCOc1ccc(S(=O)(=O)Nc2cc(OC)ccc2OC)cc1	i	?	?	?	0%	16µM*
COc1ccc(C2(c3ccc(OC)cc3)NC(=O)N(CC(=O)Nc3ccc(OC(F)F)cc3)C2=O)cc1	?	?	?	-20%	-18%	18µM*
Cc1cccc2cc(CN(C(=O)c3ccc(C(F)(F)F)cc3)C3CC3)c(N3CCC(O)CC3)nc12	.	.	-4%[9.04 µM]	.	.	?
COc1ccccc1N1CCN(c2nc(-c3ccc(C)cc3)nc3ccccc23)CC1	i	i	23µM*	.	.	23µM*
CCn1c(=NC(=O)CS(=O)(=O)c2ccc(F)cc2)sc2cccc(OC)c21	i	i	15µM*	-4%	-13%	18µM*
Cc1ccc(NC(=O)c2c(N3CCCC3=O)c3cc(C)ccc3n2C)c(C)c1	i	i	.	.	.	.
Cc1ccc(NC(=O)C(=O)NCc2ccc(/C=C(/C#N)C(=O)NCc3cccnc3)o2)cc1	i	?	?	0%	-27%	-22%
COc1ccc(N(CC(C)C)S(=O)(=O)c2nnc(NC(=O)CC(C)C)s2)cc1	i	i	3.7µM*	-4%	0%	?
CC(C(=O)NC1CCCc2ccccc21)N1C(=O)C2CCCCC2C1=O (stereo not given)	i	i	3%	8%	4%	14%
Cc1ccc2oc(C(=O)N3CCC(c4nc5ccccc5s4)CC3)c(C)c2c1	?	i	?	.	.	-28%
SMILES	KB-3-1 cytotox	KB-V1 cytotox	TDP1 cell CPT	HT1080NT lethal	HT1080 IDH1KD tx	DT40 TDP1 no CPT
CC(C)(C)OC(=O)NCCCCCNC(=O)c1ncn(Cc2ccccc2)c1C(=O)NCCCCCNC(=O)OC(C)(C)C	i	i	?	-6%	-8%	16µM*
CC(C)n1c(SCC(=O)N2CCCCC2)nc2c1c(=O)n(C)c(=O)n2C	i	i	-8%	-5%	-2%	-19%
COc1ccc2nc(SCC(=O)NCc3ccccc3)[nH]c2c1	i	i	-4%	-5%	-4%	1%
O=CN(Cc1ccccc1)c1cc([N+](=O)[O-])ccc1OCc1ccccc1	i	5.8µM*	-15%	3%	10%	?
COc1ccccc1N(C(=O)c1snc(C(N)=O)c1N)C(C(=O)NCCC(C)C)c1ccco1 (stereo not given)	i	i	?	6%	-28%	-29%
CC1CN(C(=O)c2cccc(S(=O)(=O)N3CCOCC3)c2)CC(C)O1 (stereo not given)	i	i	-4%	3%	?	1%
O=C(NC(=S)Nc1ccccc1N1CCN(C(=O)c2ccccc2)CC1)c1cccs1	i	i	?	2%	0%	?
CCN1CCC(N(Cc2cccc(OC)c2)C(=O)Nc2cccc(C)c2C)CC1	i	i	?	.	.	23µM*
Cc1nn(-c2ccc([N+](=O)[O-])cc2)c2c1C(c1cccc(Br)c1)N1C(=N2)C(=O)Nc2ccccc21 (stereo not given)	i	?	2.6µM*	2%	1%	3.3µM*
Cc1ccc(S(=O)(=O)N2CCC(C(=O)OC(C)C(=O)NC3CCCCC3C)CC2)cc1 (stereo not given)	i	i	-13%	4%	-1%	-28%
CCN(CC)c1ccc(NC(=O)CN(C)Cc2cccs2)cc1	i	?	?	-8%	-2%	16µM*
Cc1cccc(N(C(=O)c2csnn2)C(C(=O)NC2CCCCC2)c2ccncc2)c1 (stereo not given)	?	?	-9%	14%	12%	-27%
O=C(Nc1cccnc1)Nc1cccc(F)c1	i	i	-28%	17%	22%	13µM*
CCOC(=O)C1(Cc2cccc(OC)c2)CCN(Cc2cccnc2)CC1	i	i	?	-17%	-15%	29µM*
Nc1nonc1C(=O)NCCNCc1cc(Br)ccc1OCc1ccc(F)cc1	11µM*	?	10µM*	-8%	-22%	10µM*
